# Results reported in ChEMBL document CHEMBL5606460, “ASAP - DENV-2 NS2B-NS3 protease fluorescence single point” (2024).
# The campaign covered roughly 2,000 compounds. About 110 (5.5%) showed an effect of 50% or more. The sample holds strong results, similar compounds and a random draw of the others, so the mix is not that of the screen.
# Target: Genome polyprotein (dengue virus type 2) (UniProt P29990)
# [1] = Thailand/16681/1984, Concentration 25.0 uM, Number of replicates 1.0
smiles,measurement,setting,value
C[C@H](NC(=O)C1CCN(c2ccc(C=O)cc2)CC1)c1ccc(S(C)(=O)=O)cc1,inhibition,[1],12.5%
CCN(C(=O)C1CCN(c2ccc(C=O)cc2)CC1)[C@H]1CCOC(C)(C)C1,inhibition,[1],13%
NCc1cccc(NC(=O)[C@@H](Cc2cccc(O)c2)NC(=O)OCc2ccccc2)c1,inhibition,"Thailand/16681/1984, Concentration 49.5 uM, Number of replicates 2.0, Standard deviation 2.8573642237031027 %",-3.63%
same,inhibition,"Thailand/16681/1984, Concentration 99.01 uM, Number of replicates 2.0, Standard deviation 1.9175045904819328 %",-3.65%
same,inhibition,"Thailand/16681/1984, Concentration 198.0 uM, Number of replicates 2.0, Standard deviation 1.9524208099559948 %",-2.84%
COc1cc(C(=O)N(C)C)nc(N2CCNCC2)n1,inhibition,"Thailand/16681/1984, Concentration 49.5 uM, Number of replicates 2.0, Standard deviation 4.026406870890022 %",-3.23%
same,inhibition,"Thailand/16681/1984, Concentration 99.01 uM, Number of replicates 2.0, Standard deviation 2.6098419358385048 %",-4.25%
same,inhibition,"Thailand/16681/1984, Concentration 198.0 uM, Number of replicates 2.0, Standard deviation 2.250930669275132 %",-2.7%
CC(C)(C)OC(=O)N[C@H](C(=O)Nc1ccc(CN)cc1)c1ccc(OCc2ccccc2)cc1,inhibition,"Thailand/16681/1984, Concentration 49.5 uM, Number of replicates 2.0, Standard deviation 0.7638001086987946 %",-1.42%
same,inhibition,"Thailand/16681/1984, Concentration 99.01 uM, Number of replicates 2.0, Standard deviation 0.5692523211680847 %",0.423%
same,inhibition,"Thailand/16681/1984, Concentration 198.0 uM, Number of replicates 2.0, Standard deviation 0.3400589812244498 %",5.26%
CC(C)(C)OC(=O)N[C@H](C(=O)Nc1cccc(C(N)=O)c1)c1ccc(OCc2ccccc2)cc1,inhibition,"Thailand/16681/1984, Concentration 49.5 uM, Number of replicates 2.0, Standard deviation 1.188000805409302 %",2.72%
same,inhibition,"Thailand/16681/1984, Concentration 99.01 uM, Number of replicates 2.0, Standard deviation 0.11203913598390365 %",5.59%
same,inhibition,"Thailand/16681/1984, Concentration 198.0 uM, Number of replicates 2.0, Standard deviation 0.9108004769909699 %",7.47%
CCCC[C@@H](NC(=O)OC(C)(C)C)C(=O)N[C@@H](C(=O)NCc1ccc(CN)cc1)c1ccc(OCc2ccccc2)cc1,inhibition,"Thailand/16681/1984, Concentration 49.5 uM, Number of replicates 2.0, Standard deviation 1.8529777654117539 %",94%
same,inhibition,"Thailand/16681/1984, Concentration 99.01 uM, Number of replicates 2.0, Standard deviation 0.005880328304239935 %",100%
same,inhibition,"Thailand/16681/1984, Concentration 198.0 uM, Number of replicates 2.0, Standard deviation 0.014706215557209234 %",99.9%
CC(C)(C)OC(=O)N[C@H](C(=O)Nc1cccc(CN)c1)c1ccc(OCc2ccccc2)cc1,inhibition,"Thailand/16681/1984, Concentration 49.5 uM, Number of replicates 2.0, Standard deviation 1.7551947166429631 %",-1.9%
same,inhibition,"Thailand/16681/1984, Concentration 99.01 uM, Number of replicates 2.0, Standard deviation 0.05489981052071439 %",3.23%
same,inhibition,"Thailand/16681/1984, Concentration 198.0 uM, Number of replicates 2.0, Standard deviation 0.6374768156986698 %",15%
CCCC[C@H](NC(=O)OC(C)(C)C)C(=O)N[C@H](C(=O)NCc1ccc(C(N)=O)cc1)c1ccc(OCc2ccccc2)cc1,inhibition,"Thailand/16681/1984, Concentration 49.5 uM, Number of replicates 2.0, Standard deviation 0.5441055304446053 %",-3.24%
same,inhibition,"Thailand/16681/1984, Concentration 99.01 uM, Number of replicates 2.0, Standard deviation 1.2410372194636528 %",12.6%
same,inhibition,"Thailand/16681/1984, Concentration 198.0 uM, Number of replicates 2.0, Standard deviation 0.08996362825826161 %",97.6%
Cc1cnccc1NC(=O)c1ccc2c(c1)COCC2,inhibition,"Thailand/16681/1984, Concentration 49.5 uM, Number of replicates 2.0, Standard deviation 2.5121871293930202 %",-1.99%
same,inhibition,"Thailand/16681/1984, Concentration 99.01 uM, Number of replicates 2.0, Standard deviation 1.8322256055090813 %",-1.68%
same,inhibition,"Thailand/16681/1984, Concentration 198.0 uM, Number of replicates 2.0, Standard deviation 3.8354075529759903 %",-1.51%
NCc1cccc(NC(=O)C2(NC(=O)OCc3ccccc3)CC(F)(F)C2)c1,inhibition,"Thailand/16681/1984, Concentration 49.5 uM, Number of replicates 2.0, Standard deviation 2.2677200349668407 %",-2.94%
same,inhibition,"Thailand/16681/1984, Concentration 99.01 uM, Number of replicates 2.0, Standard deviation 0.8839411333719474 %",-2.06%
same,inhibition,"Thailand/16681/1984, Concentration 198.0 uM, Number of replicates 2.0, Standard deviation 0.8051076448684426 %",-2.25%
Cc1cc(CO)c2cccc(Cc3ccccc3NC(=O)CN3CCOCC3)c2n1,inhibition,"Thailand/16681/1984, Concentration 49.95 uM, Number of replicates 2.0, Standard deviation 1.5612707024702146 %",-2%
same,inhibition,"Thailand/16681/1984, Concentration 99.9 uM, Number of replicates 2.0, Standard deviation 0.4618038620708361 %",3.39%
COc1cc(Cc2cnc(N)c(C(F)F)c2)nc(N2CCNCC2)n1,inhibition,"Thailand/16681/1984, Concentration 49.5 uM, Number of replicates 2.0, Standard deviation 0.44655669171298956 %",1.19%
same,inhibition,"Thailand/16681/1984, Concentration 99.01 uM, Number of replicates 2.0, Standard deviation 0.9500169394185984 %",3.1%
same,inhibition,"Thailand/16681/1984, Concentration 198.0 uM, Number of replicates 2.0, Standard deviation 0.4205436146652173 %",6.14%
CCCOc1ccc([C@H](C)NC(=O)C2CCN(c3ccc(C=O)cc3)CC2)cc1,inhibition,[1],7.26%
COc1ccc(C[C@H]2c3cc(OC)c(OC)cc3CCN2C(=O)C2CCN(c3ccc(C=O)cc3)CC2)cc1OC,inhibition,[1],15.8%
CCn1ccnc(N2CC[C@@H](CO)C2)c1=O,inhibition,"Thailand/16681/1984, Concentration 49.5 uM, Number of replicates 2.0, Standard deviation 0.40547257598729775 %",8.04%
same,inhibition,"Thailand/16681/1984, Concentration 99.01 uM, Number of replicates 2.0, Standard deviation 0.38043701079703857 %",15.5%
same,inhibition,"Thailand/16681/1984, Concentration 198.0 uM, Number of replicates 2.0, Standard deviation 0.16218916526483432 %",28.5%
CCn1c(=O)c(N2CC[C@@H](CO)C2)nc2ccccc21,inhibition,"Thailand/16681/1984, Concentration 49.5 uM, Number of replicates 2.0, Standard deviation 0.8446781408235627 %",16.3%
same,inhibition,"Thailand/16681/1984, Concentration 99.01 uM, Number of replicates 2.0, Standard deviation 1.6946189057395897 %",33.2%
same,inhibition,"Thailand/16681/1984, Concentration 198.0 uM, Number of replicates 2.0, Standard deviation 1.3775046688444705 %",53.9%
O=c1c(N2CC[C@H](CO)C2)nccn1C1CC1,inhibition,"Thailand/16681/1984, Concentration 49.5 uM, Number of replicates 2.0, Standard deviation 2.4482264734756005 %",8.46%
same,inhibition,"Thailand/16681/1984, Concentration 99.01 uM, Number of replicates 2.0, Standard deviation 2.8900822321462307 %",18%
same,inhibition,"Thailand/16681/1984, Concentration 198.0 uM, Number of replicates 2.0, Standard deviation 2.1394185374850085 %",33.2%
C[C@H](NC(=O)C1CCN(c2ccc(C=O)cc2)CC1)C12CC3CC(CC(C3)C1)C2,inhibition,[1],15%
CN(C(=O)C1CCN(c2ccc(C=O)cc2)CC1)[C@H]1CCN(Cc2ccccc2)C1,inhibition,[1],13.8%
Cc1nnc([C@H](C)n2cc(C3CCNCC3)c(C)n2)o1,inhibition,"Thailand/16681/1984, Concentration 49.5 uM, Number of replicates 2.0, Standard deviation 23.401160981224884 %",6.09%
same,inhibition,"Thailand/16681/1984, Concentration 99.01 uM, Number of replicates 2.0, Standard deviation 17.471832455878243 %",11.7%
same,inhibition,"Thailand/16681/1984, Concentration 198.0 uM, Number of replicates 2.0, Standard deviation 4.4669335919131345 %",-3.53%
